This is a sample that favours compounds with a hit; in the whole collection about 1.5% have one here.
F508del corr: CFTR F508del correction in bronchial cells | AID 720511 | 0.36% of 350,000 active | activity (quench increase), % at 7.58 µM | CFBE cells, YFP halide quenching; stimulated with forskolin plus potentiator P3; % fluorescence drop versus neutral controls;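 active = mean added fluorescence quench of at least 8% versus neutral control, with both replicates also reaching 8%; inconclusive = only one of the mean or replicate conditions met; inactive = mean below 8% and not both replicates reaching 8%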;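 note: cells transiently co-express mutant CFTR-F508del with the halide-sensitive YFP; corrector assay measuring rescue of mutant channel to the surface after 24 h compound exposure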
RAD54 branch: blocks human RAD54 Holliday junction branch migration; FAM/BHQ fluorescence; inhibition, % at 10.4 µM; 0.14% of 360,000 active; AID 602329;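 active = mean normalized replicate activity at least 40 and at least half of replicates scoring 40 or more; inconclusive = only one of the two criteria met; inactive = mean below 40 and under half of replicates reaching 40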;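 note: 0% = median of neutral control wells and 100% = median of positive control wells; inhibitors cause a drop in the FAM fluorescence signal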
Target sequence (Q92698 whole entry, looked up): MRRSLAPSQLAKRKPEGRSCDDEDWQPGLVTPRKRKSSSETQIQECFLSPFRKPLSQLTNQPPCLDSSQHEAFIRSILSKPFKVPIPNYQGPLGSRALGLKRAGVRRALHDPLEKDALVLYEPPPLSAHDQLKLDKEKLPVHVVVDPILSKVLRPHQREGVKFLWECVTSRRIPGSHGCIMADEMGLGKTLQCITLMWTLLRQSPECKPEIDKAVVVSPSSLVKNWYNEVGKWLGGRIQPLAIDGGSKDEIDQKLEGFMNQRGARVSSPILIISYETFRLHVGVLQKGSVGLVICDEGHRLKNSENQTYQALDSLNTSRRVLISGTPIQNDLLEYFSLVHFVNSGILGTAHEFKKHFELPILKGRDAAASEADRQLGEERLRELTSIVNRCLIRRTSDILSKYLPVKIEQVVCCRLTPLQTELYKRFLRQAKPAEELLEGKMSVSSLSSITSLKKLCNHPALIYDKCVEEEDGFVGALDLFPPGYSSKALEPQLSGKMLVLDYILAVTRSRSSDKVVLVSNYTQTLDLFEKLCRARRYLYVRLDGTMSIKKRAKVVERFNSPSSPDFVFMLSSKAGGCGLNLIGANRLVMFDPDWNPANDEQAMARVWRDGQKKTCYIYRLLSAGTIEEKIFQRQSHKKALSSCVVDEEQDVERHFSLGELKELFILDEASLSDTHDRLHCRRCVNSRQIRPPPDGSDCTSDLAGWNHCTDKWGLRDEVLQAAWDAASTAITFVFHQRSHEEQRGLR
dFosB activator: enhances mouse delta FosB homodimer DNA binding | 0.99% of 340,000 active | activation, % at 25 µM | purified delta FosB, TAMRA-CDK5 oligo fluorescence polarization; percent of positive-control signal above neutral wells | P13346;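 active = mean activation above about 17%, with every replicate also reaching it, limit read from the data, passing the limit was not always enough; inconclusive = only one of the two conditions met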
PvdQ acylase: P. aeruginosa PvdQ acylase inhibition. purified PvdQ acylase, fluorescence plate reader. inhibition, % at 10 µM. 0.063% of 340,000 active; in the data active = inhibition above about 30%, passing the limit was not always enough; inconclusive = no clear call, values can overlap the other calls;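 note: 0% = vehicle neutral wells and 100% = reference inhibitor wells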
N-glyco inh: blocks N-linked glycosylation in D54 reporter cells. 0.23% of 360,000 active. D54 ERlucT glycosylation luciferase reporter, 24 h; percent of 100 nM tunicamycin response. reporter increase, % at 12.5 µM;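 active = mean luciferase reporter signal, scaled so untreated is 0 and the glycosylation-blocking control 100, at or above a set limit in every replicate; inconclusive = mean reaches the limit but not every replicate does; inactive = mean below the limit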;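 note: luciferase carries N-glycosylation sites so blocking glycosylation raises the light; 0% = median of neutral control wells and 100% = median of 100 nM tunicamycin wells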
RAD52 anneal inh: inhibitors of human RAD52 DNA annealing. recombinant RAD52 DNA annealing, FRET fluorescence. inhibition, % at 18.7 µM. 0.46% of 360,000 active;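 active = every replicate showing at least 50% inhibition; inconclusive = mean inhibition at least 50% but not in every replicate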
Numbers without * were called inactive.

Screening COc1cc(/C=N/NC(N)=S)ccc1OCC(=O)Nc1ccc(C)c(C)c1 returned RAD54 branch 4, dFosB activator -1, PvdQ acylase -9 and N-glyco inh 5.
Screening CCn1c(SCC(=O)N2CCc3ccccc32)nnc1-c1c[nH]c2ccccc12 returned RAD54 branch 3, dFosB activator 3, PvdQ acylase -19 and N-glyco inh -1.
O=C(Cc1ccc(-n2c(=O)c3sccc3n(CC(=O)Nc3ccccc3)c2=O)cc1)NCc1ccco1 was read as F508del corr -8, dFosB activator 73*, PvdQ acylase 0, N-glyco inh 2 and RAD52 anneal inh -15.
`CC(Sc1nc2ccccc2c(=O)n1C)C(=O)Nc1ccc2c(c1)OCCO2` (stereo unspecified) gave F508del corr 25*, RAD54 branch 6, dFosB activator -4, PvdQ acylase 3, N-glyco inh 6 and RAD52 anneal inh -14.
`Nc1ccc2c(O)cc(S(=O)(=O)O)cc2c1` gave F508del corr 4, RAD54 branch 73*, dFosB activator -13, PvdQ acylase -11, N-glyco inh -1 and RAD52 anneal inh -120.
`CN(Cc1c(F)cccc1Cl)C(=O)c1ccc(NC(=O)CC2SC(N3CCCCC3)=NC2=O)cc1` (stereo unspecified) gave F508del corr 11*, RAD54 branch 2, dFosB activator -6, PvdQ acylase -10, N-glyco inh 2 and RAD52 anneal inh -18.
O=C(Nc1ccc(C(=O)NCc2ccc(F)cc2)cc1)C1=CSCCO1 was read as F508del corr 0, RAD54 branch 2, dFosB activator 9, PvdQ acylase -1, N-glyco inh -2 and RAD52 anneal inh -7.
For COc1ccc(CNC(=O)Cn2nc(-c3ccc4c(c3)OCCO4)ccc2=O)cc1 the results were RAD54 branch 3, dFosB activator -1, PvdQ acylase 12 and N-glyco inh -2.
`COc1ccc(CN(C)C[C@@H]2OCCCC[C@H](C)Oc3ccc(NC(=O)Nc4ccc(C(F)(F)F)cc4)cc3C(=O)N([C@H](C)CO)C[C@H]2C)cc1` gave F508del corr 0, RAD54 branch -3 and RAD52 anneal inh 65*.
`O=C(Nc1ccccc1)N1C[C@@H]2[C@H](c3ccccc31)[C@@H](CO)N2Cc1ccc(F)cc1` gave F508del corr -3, RAD54 branch -8 and RAD52 anneal inh 1.
For CC(=O)Nc1sc(C)c(C)c1C(=O)OCC(=O)Nc1ccccc1 the results were F508del corr 1, RAD54 branch -4, dFosB activator 12, PvdQ acylase -7, N-glyco inh 85* and RAD52 anneal inh -2.
Screening Cc1ccc(-n2nnnc2SCC(=O)Nc2ccc3c(c2)OCCO3)cc1C returned RAD54 branch -6, dFosB activator -2, PvdQ acylase 7 and N-glyco inh 2.
For COc1ccc(Cl)cc1C(=O)NNC(=O)CCNS(=O)(=O)c1ccccc1 the results were F508del corr 10*, RAD54 branch 4, dFosB activator -4, PvdQ acylase -17, N-glyco inh 1 and RAD52 anneal inh 1.
For O=C(CNC(=O)c1cccc(Cl)c1)Nc1ccc(F)c(F)c1F the results were F508del corr 0, RAD54 branch -3, dFosB activator -2, PvdQ acylase 9, N-glyco inh 1 and RAD52 anneal inh -6.
`Cc1cc(Cl)cc(C)c1OCCn1ccnc1` gave F508del corr 13*, RAD54 branch -20, dFosB activator -13, PvdQ acylase -19, N-glyco inh -3 and RAD52 anneal inh -3.
COc1ccc(C(=O)/C=C\c2ccc(NC(=O)c3cccs3)cc2)cc1 was read as RAD54 branch 2, dFosB activator 2, PvdQ acylase -9 and N-glyco inh 48*.
For CCC1CCCCN1S(=O)(=O)c1ccc(C(=O)N(CCCN(C)C)c2nc3cc4c(cc3s2)OCO4)cc1 (stereo unspecified) the results were F508del corr 0, RAD54 branch 28, dFosB activator 24*, PvdQ acylase 5, N-glyco inh -15 and RAD52 anneal inh -10.
Cc1ccc(N2C(=O)Nc3ccccc3C2(O)C(=O)N2CCN(c3ccccn3)CC2)cc1C (stereo unspecified) was read as F508del corr -2, RAD54 branch 16, dFosB activator -3, PvdQ acylase -13, N-glyco inh 29* and RAD52 anneal inh -16.
`O=C(NC[C@H]1CC[C@@H]2[C@@H](CN2Cc2cc(-c3ccccc3)on2)O1)c1ccc2c(c1)OCO2` gave F508del corr 1 and RAD52 anneal inh -3.
For C[C@H](CO)N1C[C@H](C)[C@H](CN(C)Cc2ccc(Cl)c(Cl)c2)Oc2ccc(NC(=O)Nc3ccc(C(F)(F)F)cc3)cc2CC1=O the results were F508del corr 1, RAD54 branch 7 and RAD52 anneal inh -5.
Screening Cc1c(NC(=O)Nc2ccc(Cl)cc2)c(=O)n(-c2ccccc2)n1C returned RAD54 branch -2, dFosB activator 6, PvdQ acylase 0 and N-glyco inh 0.
`COc1cccc(C2c3cc4c(cc3OC(NNC(N)=O)C2C)OCO4)c1O` (stereo unspecified) gave F508del corr 8.9*, dFosB activator -8, PvdQ acylase 8, N-glyco inh 16 and RAD52 anneal inh -3.
C[C@@H]1CCCCO[C@@H](CN(C)C(=O)C2CCCCC2)[C@H](C)CN([C@@H](C)CO)C(=O)c2cc(NS(=O)(=O)c3ccc(Cl)cc3)ccc2O1 was read as F508del corr -1, RAD54 branch 0 and RAD52 anneal inh 8.
CCCCC1(C2CCCC2)NC(=O)NC1=O (stereo unspecified) was read as F508del corr 12*, RAD54 branch -8, dFosB activator 1, PvdQ acylase -3, N-glyco inh 1 and RAD52 anneal inh -4.
For c1ccc2c(-c3nc4ccccc4[nH]3)cccc2c1 the results were F508del corr -1, N-glyco inh 28* and RAD52 anneal inh 0.
O=C(Cc1ccccc1)N1CC(=O)N2[C@H](C1)[C@@H](c1ccc(C#Cc3ccccc3)cc1)[C@@H]2CO was read as F508del corr 8.0* and RAD52 anneal inh -7.
Screening COCCNC(=O)C[C@@H]1CC[C@H]2[C@H](COc3ccc(NC(C)=O)cc3C(=O)N2C)O1 returned F508del corr 0 and RAD54 branch 1.
For CO[C@H]1CN(C)C(=O)c2cc(NC(=O)C3CCC3)ccc2OC[C@H](C)N(C(=O)NC(C)C)C[C@@H]1C the results were F508del corr 0, RAD54 branch 9 and RAD52 anneal inh -4.
COC(=O)c1ccc2c(c1)C(C)(C)C(/C=C/c1ccc(OC)c(OC)c1OC)=[N+]2C was read as dFosB activator 18*, PvdQ acylase 0 and N-glyco inh -8.

Assay outcomes: PubChem BioAssay, Broad Institute
